This is a sample that favours compounds with a hit; in the whole collection about 2.1% have one here.
LMP1 NFkB inh: reduces LMP1-driven NF-kappaB luciferase signal; inhibition, % at 12.5 µM; AID 504558; 350,000 compounds, 0.69% hits; LMP1-induced NF-kappaB luciferase reporter cells, luminescence; in the data active = inhibition above about 41%; inconclusive = no clear call, values can overlap the other calls;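 note: 0% = neutral control wells and 100% = reference inhibitor control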
PAX8 reporter: PAX8 transcriptional activity inhibition; 360,000 compounds, 1.2% hits; AID 652154; inhibition, % at 12.6 µM; RMG-I TPO-luciferase reporter, SteadyGlo, 24 h;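 active = mean replicate inhibition at least 60% with every replicate also reaching 60%; inconclusive = only one of the two criteria is met; inactive = mean below 60% and not all replicates reaching 60%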;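 note: luciferase light reporting Pax8 driven TPO promoter activity; plate controls were median of neutral control wells for no effect and mitoxantrone controls for full effect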
TRPM1 prom inh: reduces MITF-dependent TRPM1 promoter luciferase signal; inhibition, % at 12.5 µM; SK-MEL-5 TRPM1 promoter luciferase, 24 h; 330,000 compounds, 0.83% hits;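 active = mean inhibition across replicates of 60% or more, whatever share of single replicates reaches that level; inconclusive = some that reach 60%, reason not given; inactive = mean inhibition across replicates below 60%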
aSyn 5UTR inh: 5' untranslated region of α-synuclein, MLPCN primary screen. alpha-synuclein 5'UTR reporter, inhibitor activity. inhibition, % (tested at 7.5 µM). 300,000 compounds, 0.82% hits; in the data active = inhibition above about 60%; inconclusive = no clear call, values can overlap the other calls;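 note: H4 neuroglioblastoma cells stably carrying SNCA 5'UTR luciferase fusion; 0% = DMSO wells and 100% = positive control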
Shn3 inh set2: inhibitors of Schnurri-3 3'UTR reporter in osteoblasts. Clone20 osteoblast Shn3 3'UTR firefly luciferase, 24 h. inhibition, % at 12.5 µM. 360,000 compounds, 0.52% hits;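 active = mean inhibition of at least 75% with every replicate also reaching 75%; inconclusive = mean inhibition at least 75% but some replicate below; inactive = mean inhibition below 75%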;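 note: 0% = median of neutral control wells and 100% = pilot-screen positive control compound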
Numbers without * were called inactive; u = inconclusive; x = not tested or not shown.

SMILES	LMP1 NFkB inh	PAX8 reporter	TRPM1 prom inh	aSyn 5UTR inh	Shn3 inh set2
Cc1nnc(-c2ccccc2)c(=O)n1/N=C/c1c(O)ccc2ccccc12	14.0	x	27.7	83.1*	50.5
Cc1nc(C)n(C(C)CNC(=O)c2ccco2)n1 (configuration not stated)	44.6*	-6.4	5.8	16.6	-2.0
Cc1ccc(NC(=O)c2ccc(OCC3CCCO3)cc2)nc1 (configuration not stated)	-7.5	-138.0	-78.8	-36.4	-78.4
C=C(C)C(=O)OC1(C(F)(F)F)Oc2cc(C)ccc2NC1=O (configuration not stated)	-24.7	93.0*	26.3	-54.4	42.8
COc1ccc(C[C@H](N)C(=O)N[C@H]2[C@@H](O)[C@H](n3cnc4c(N(C)C)ncnc43)O[C@@H]2CO)cc1	-21.1	117.1*	108.6*	x	4.6
CN1CCN(c2ccc(NC(=O)N3CCc4ccccc43)cc2)CC1	60.4*	48.9	u	69.6*	45.6
CC(C)CC(=O)NC(c1ccccc1Cl)c1c(O)ccc2ccccc12 (configuration not stated)	-1.6	-4.3	14.9	-20.6	-3.1
C[C@H]1CN([C@@H](C)CO)C(=O)c2cc(NC(=O)Cc3cn(C)c4ccccc34)ccc2O[C@@H]1CN(C)S(=O)(=O)c1ccc(Cl)cc1	x	-12.6	x	x	x
C[C@@H]1CN([C@@H](C)CO)C(=O)Cc2cc(NS(=O)(=O)c3ccccc3)ccc2O[C@H]1CN(C)Cc1ccc(C(F)(F)F)cc1	x	92.2*	x	x	x
CCCc1ccc(C(=O)NNc2cc(Cl)ccc2Cl)cc1	0.6	-17.0	0.8	-17.9	89.6*
CN(CCOc1ccc(Cl)cc1)C(=O)c1cccc(S(=O)(=O)N2CCN(c3ccc(F)cc3)CC2)c1	3.0	x	59.4	x	89.0*
Cc1ncc(CO)c(/C=N/Nc2ccc(C(F)(F)F)cn2)c1O	29.8	31.6	55.8	87.6*	81.1
O=C(Nc1nnc(C23CC4CC(CC(C4)C2)C3)s1)c1ccc(N2C(=O)CCC2=O)cc1	80.8*	-18.6	-2.6	11.6	7.2
O=C1C=CC(=O)C(CNc2ccc(C(=O)OCc3ccccc3)cc2)=C1	-11.7	0.6	65.9*	x	95.5*
CSC1SCC2C(=O)N(C)C(C(C)C)C(=O)OCC(NC(=O)c3cnc4ccccc4n3)C(=O)NC(C)C(=O)N(C)C1C(=O)N(C)C(C(C)C)C(=O)OCC(NC(=O)c1cnc3ccccc3n1)C(=O)NC(C)C(=O)N2C (configuration not stated)	85.0*	96.8*	45.8	x	94.1*
CC(C)N(CC(N)=O)C(=O)Cc1coc2cc3c(cc12)CCC3	3.8	-0.3	-4.8	-1.8	5.9
COC(=O)CSc1nc(C)c(C(=O)Nc2ccccc2C)c(-c2ccc(Cl)cc2)c1C#N	-7.1	-34.1	4.6	8.6	17.1
Cc1ccc2nc(NNC(=O)c3ccc4c(c3)OCCO4)sc2c1	-9.6	11.3	x	-30.3	-10.7
O=C(Cn1cc(/C=C\[N+](=O)[O-])c2ccccc21)Nc1ccccc1	18.8	17.6	91.1*	-52.7	94.5*
CC(=O)NC1=C(NC2CCS(=O)(=O)C2)C(=O)c2ccccc2C1=O (configuration not stated)	3.9	14.9	49.5	10.7	-23.1
CC(=O)c1ccccc1OCCOCCOCCOc1ccccc1C(C)=O	-9.0	-8.0	18.9	67.3*	5.5
COC(=O)c1cc(NC(=O)c2c(Cl)nc3sccn23)cc(C(=O)OC)c1	8.4	x	28.4	79.5*	-7.0
COc1cccc(S(=O)(=O)N(C)C[C@@H]2OCc3ccccc3-c3c(n(C)c4ccccc34)C(=O)N([C@@H](C)CO)C[C@H]2C)c1	x	8.0	x	x	x
Cc1ccc(S(=O)(=O)N(C)CC(=O)NCC(c2ccco2)N(C)C)cc1 (configuration not stated)	1.1	-7.3	-0.6	x	5.9
COc1ccc(-c2ccc3c(c2)[C@H]2[C@H](CCN2S(=O)(=O)c2ccc(F)cc2)[C@H](CO)N3C)cc1	x	93.8*	x	x	x
SMILES	LMP1 NFkB inh	PAX8 reporter	TRPM1 prom inh	aSyn 5UTR inh	Shn3 inh set2
O=C(CCl)N(Cc1ccccc1)c1ccccc1	0.6	108.3*	28.8	-12.6	17.2
CCC[C@@H](CN1CCC[C@H]1CN1C(N)=NC[C@@H]1Cc1ccccc1)N1C[C@@H](Cc2ccccc2)N(CCCC2CCCC2)C1=N	11.0	x	8.2	x	5.4
COc1ccc(S(=O)(=O)N2CC[C@@H]3[C@@H](CO)N(C)c4ccc(-c5ccc(F)cc5)cc4[C@@H]32)cc1	x	65.9*	x	x	x
Cc1nc(C)c(C(=O)N/N=C/c2cc(Br)ccc2O)s1	20.8	66.7*	63.1*	21.9	x
Cc1ccc2ccc(C(Nc3ccccn3)c3ccccc3)c(O)c2n1 (configuration not stated)	16.4	45.0	x	-16.1	6.8
FC(F)(F)c1cc(-c2ccco2)nc(-n2cnc3ccccc32)n1	-47.8	x	5.8	-26.7	-20.6
Cc1cccc(/C=N/Nc2ccc3ccccc3n2)c1	74.1*	53.5	76.2*	-6.9	49.4
COc1ccc(-n2nnnc2-c2cnc(N3CCCC3)nc2C(F)(F)F)cc1	27.6	x	14.3	0.5	87.5*
N#CCC(=O)Nc1nc(-c2ccc3c(c2)OCCO3)cs1	-36.5	-84.0	-55.8	-53.8	2.9
Cc1ccc2sc(N(CCCN(C)C)C(=O)c3ccc(S(=O)(=O)N(C)C)cc3)nc2c1C	1.1	-7.0	-13.4	6.9	-1.5
CCC(C(=O)Nc1cccc(S(=O)(=O)N(C)c2ccccc2)c1)c1ccccc1 (configuration not stated)	3.4	19.1	16.6	x	25.5
COc1ccc(-c2nc3ccccc3c(=O)[nH]2)cc1	-5.3	-38.9	-57.6	-59.9	-29.3
CC1CCC(C(C)C)C(OC(=O)C[n+]2cc(-c3ccc(Cl)cc3)n3c2CCCCC3)C1 (configuration not stated)	19.0	102.3*	86.6*	-12.4	59.7
C[C@@H]1O[C@@H]1P(=O)(O)O	74.8*	-5.5	-3.3	x	8.9
Cc1ccc(C(=O)Nc2cccc(C(F)(F)F)c2)cc1NC(=O)c1ccno1	46.1*	18.7	-12.6	94.9*	4.4
O=C(c1ccco1)N1N=C(c2ccc(Cl)cc2)CC1(O)C(F)(F)F (configuration not stated)	11.9	-14.4	-13.9	9.7	21.4
CCOC(=O)[C@]12CCCC=C1N(Cc1ccccc1)C(=O)[C@H](CC(=O)N1CCN(C(=O)c3ccco3)CC1)C2	x	70.6*	x	x	x
O=C(Nc1c(Cl)cccc1Cl)Oc1cccc2cccnc12	x	73.3*	x	x	74.6
Cc1ccc(S(=O)(=O)Nc2ccc3c(c2)CC(=O)N([C@@H](C)CO)C[C@@H](C)[C@H](CN(C)Cc2ccc(C(F)(F)F)cc2)O3)cc1	x	63.1*	x	x	x
